ADAM10 inh = human ADAM10 inhibitors, primary screen, biochemical, QFRET, HTS | Disintegrin and metalloproteinase domain-containing protein 10 (Homo sapiens), O14672 | recombinant ADAM10, EDANS/DABCYL FRET peptide cleavage, 3 h | inhibition, % at 7 µM | AID 720582, 2013 | 370,000 tested, 0.62% active;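 active means inhibition above a per-campaign cutoff equal to the mean of compounds falling between control-based bounds plus 3 SD, cut at about 20% in these data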
CendR NRP1 mod = modulators of CendR peptide binding to NRP-1, primary screen, biochemical, fluorescence polarization, uHTS. 360,000 tested, 0.85% active. FAM-RPARPAR peptide binding to NRP-1. inhibition, % at 25 µM;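 active means inhibition or corrected inhibition above about 18%, plus a signal ratio from 0.5 to 1.5, limit read from the data, passing the limit was not always enough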
A3A deaminase = APOBEC3A ssDNA deaminase inhibitors, primary screen, selectivity assay for APOBEC3G inhibitor project, biochemical, FAM/TAMRA oligo cleavage fluorescence. AID 493011, 2011. inhibition, % at 20 µM. recombinant A3A, FAM/TAMRA ssDNA deamination fluorescence. DNA dC->dU-editing enzyme APOBEC-3A (Homo sapiens), P31941. 330,000 tested, 0.41% active;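 active means at least 40% inhibition at 20 µM here, with at most 30% in a related deaminase screen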
ADAM17 inh = ADAM17 inhibitors, primary screen, biochemical, QFRET. recombinant ADAM17, EDANS/DABCYL FRET peptide cleavage. inhibition, % at 6.95 µM. Disintegrin and metalloproteinase domain-containing protein 17 (Homo sapiens), P78536. 370,000 tested, 0.83% active. AID 720648, 2013;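 active means inhibition above the mean of compounds lying between control limits plus 3 SD, set per campaign, cut at about 8.5% in these data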
A3G deaminase = APOBEC3G DNA deaminase inhibitors, primary screen, biochemical, fluorescence, single-stranded DNA substrate, uHTS; inhibition, % at 20 µM; recombinant A3G, ssDNA deamination FAM/TAMRA fluorescence; 330,000 tested, 0.28% active; AID 493012, 2011; DNA dC->dU-editing enzyme APOBEC-3G (Homo sapiens), Q9HC16;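 active means inhibition of at least 40% at 20 µM, with no more than 30% in the related APOBEC3A deaminase screen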
ADAM10 counter = ADAM10 inhibitors, counter-screen for ADAM17 exosite inhibitor project, biochemical, FRET, human ADAM10 | inhibition, % at 6.95 µM | AID 743256, 2014 | shares compounds with ADAM17 inh | 2,900 tested, 47% active | recombinant ADAM10, EDANS/DABCYL FRET peptide cleavage, 3 h;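 active means mean inhibition over the triplicate runs exceeds the activity threshold set in the earlier primary screen, cut at about 20% in these data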
ADAM17 confirm = ADAM17 inhibitors, hit retest, confirmation, biochemical, QFRET peptide cleavage; AID 743257, 2014; 2,900 tested, 65% active; recombinant ADAM17, EDANS/DABCYL QFRET peptide cleavage; inhibition, % at 6.95 µM; shares compounds with ADAM17 inh;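 active means mean inhibition across replicates above the hit cutoff set in the primary screen, cut at about 8.5% in these data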
Of the large screens only hits and unclear results are named; the others gave an inactive call (follow-up assays come after a bar, where shown). In the library only some 2.4% were active in any assay of this set; here they are far more common.

Cc1cccc(NC(=O)C2(c3ccccc3)CC2(Cl)Cl)c1 (centres undefined)	none
CN(C(=O)COC(=O)COc1ccc(N(C)S(=O)(=O)c2ccc(Cl)cc2)cc1)c1ccccc1	ADAM17 inh 18.4 (no result: A3A deaminase, A3G deaminase) | ADAM10 counter inactive | ADAM17 confirm inactive
COc1cc(C(=O)NC(=S)NNC(=O)c2cnccn2)cc(OC)c1OC	ADAM17 inh 11 | ADAM10 counter inactive | ADAM17 confirm inactive
COc1cc(C(O)c2nc(-c3ccc(F)cc3OC)cs2)ccc1F (centres undefined)	ADAM17 inh 12.3 (no result: A3A deaminase, A3G deaminase) | ADAM10 counter 26.2 | ADAM17 confirm 14.2
O=C(Cn1cnc2ccccc2c1=O)N1CCCCC1	none (no result: CendR NRP1 mod, A3A deaminase, A3G deaminase)
CCOc1ccc(NC(=O)CC2C(=O)N(c3ccccc3)C(=O)N2Cc2ccco2)cc1 (centres undefined)	none
COc1cccc(N(C)C(=O)[C@@H](C)[C@@H](O)c2ccc(C(C)=O)cc2)c1	none (no result: CendR NRP1 mod, A3A deaminase, A3G deaminase)
CCN(CC(O)Cn1c2ccccc2c2ccccc21)S(=O)(=O)c1ccc(C)cc1 (centres undefined)	ADAM17 inh 11.0 | ADAM10 counter 27.6 | ADAM17 confirm 14.1
COc1ccc2cc(CN(Cc3cccs3)Cc3nnnn3Cc3ccccc3)c(=O)[nH]c2c1	none
O=[N+]([O-])c1ccc(C(O)C(CO)NC(=S)Nc2ccccc2)cc1 (centres undefined)	ADAM17 inh 8.8 | ADAM10 counter inactive | ADAM17 confirm inactive
COc1cccc(CNC(=O)C[C@H]2CC[C@H]3[C@@H](COc4ccc(NC(=O)c5cccs5)cc4C(=O)N3C)O2)c1	none (no result: CendR NRP1 mod, A3A deaminase, A3G deaminase)
COC[C@H](NS(=O)(=O)c1ccc(Br)cc1F)[C@@H](O)c1ccccc1	ADAM17 inh 9.8 (no result: A3A deaminase, A3G deaminase) | ADAM10 counter inactive | ADAM17 confirm 10
CCN(CC)S(=O)(=O)c1cccc(NC(=O)CCSc2ccc(Cl)cc2)c1	ADAM17 inh 9.2 (no result: A3A deaminase, A3G deaminase) | ADAM10 counter 37 | ADAM17 confirm 17
CCOC(=O)CC(=O)CSCC(=O)Nc1ccc(C)cc1	ADAM17 inh 9.1 | ADAM10 counter inactive | ADAM17 confirm inactive
CCOC(=O)N1CCN(CCC(=O)Nc2ccc(C)cc2)CC1	none
Cc1cccc(N=C2NC(=O)/C(=C/c3cccn3C)S2)c1C	none
Cc1ccc(O)c(NC(=O)CSc2ccc(Cl)cc2)c1	none
COc1cccc(N(C)C(=O)[C@@H](C)[C@@H](O)c2ccc(Cl)cc2)c1	none (no result: CendR NRP1 mod, A3A deaminase, A3G deaminase)
Cc1ccc(NS(=O)(=O)c2ccc(NC(=O)CSc3ccc(Cl)cc3)cc2)c(C)c1	ADAM17 inh 9.0 | ADAM10 counter 27.8 | ADAM17 confirm 10.9
COc1cc(C(O)c2nc(-c3csc4ccccc34)cs2)ccc1F (centres undefined)	ADAM17 inh 10.0 (no result: A3A deaminase, A3G deaminase) | ADAM10 counter 23.1 | ADAM17 confirm 16.7
C(=C\c1ccccc1)/CN1CCN(C(c2ccccc2)c2nnnn2Cc2ccccc2)CC1 (centres undefined)	none (no result: A3A deaminase, A3G deaminase)
O=C(C1=C[C@@H](c2ccc(Br)cc2)C[C@@H](OCCCCO)O1)N1CCN(Cc2ccccc2)CC1	ADAM17 inh 8.8 | ADAM10 counter inactive | ADAM17 confirm inactive
Cc1ccc2c(c1)/C(=N/OC(=O)c1ccc(F)cc1)CCS2	none
Cc1c(Cl)cccc1NC(=S)NCCC(c1ccccc1)c1ccccc1	ADAM17 inh 9.2 | ADAM10 counter 20.8 | ADAM17 confirm 10.0
COC(=O)C1=C(C)N(C)C(=NCc2ccc3c(c2)OCO3)NC1c1ccc(C(F)(F)F)cc1 (centres undefined)	none (no result: CendR NRP1 mod, A3A deaminase, A3G deaminase)
